SMILES strings stand for the structures.

One assay concerns LOC_OS01G39600-cb002. The assay can be described thus: thermal shift delta Tm vs DMSO control; higher = stronger stabilization (binding). Particulars: 12.5 µM; protein concentration 2 µM. The method in brief: (§1)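 Compounds dissolved in DMSO were added to purified rice kinase domain constructs, which had been expressed in E. coli, for differential scanning fluorimetry. Each well held 19.5 μl of 2 μM kinase in 100 mM potassium phosphate pH 7.5, 150 mM NaCl, 10% glycerol and 5 × SYPRO Orange. Fluorescence was followed from 25°C to 95°C at a rate of 0.05°C/s. Shifts in Boltzmann-fitted melting temperature are triplicate means relative to DMSO-only protein.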
In the case of `Oc1c2ccccc2c2c3c(cccc13)N=N2`, the “thermal shift delta Tm” value is 1.16 °C.
With `CSc1cccc(Nc2ncc3cc(-c4c(Cl)cccc4Cl)c(=O)n(C)c3n2)c1`, the “thermal shift delta Tm” value was -0.21 °C.
On the same count and under the same terms, the same measure for `COc1cc(Nc2ncc(F)c(Nc3ccc4c(n3)NC(=O)C(C)(C)O4)n2)cc(OC)c1OC` [R406 (free base)]: 5.87 °C.
On to `Cc1cn(-c2cc(NC(=O)c3ccc(C)c(Nc4nccc(-c5cnccn5)n4)c3)cc(C(F)(F)F)c2)cn1` [Radotinib], for which the “thermal shift delta Tm” value is -0.12 °C.
On the same count and under the same terms, the result for `CN1CCN(Cc2ccc(-c3cnc4[nH]cc(-c5ccc6[nH]ccc6c5)c4c3)cc2)CC1` reads 9 °C; that for `CONC(=O)c1ccccc1Nc1cc(Nc2cc(C)nn2C(C)C)ncc1Cl`, 4.21 °C; that for `CNC(=O)c1cc(Oc2ccc(NC(=O)Nc3ccc(Cl)c(C(F)(F)F)c3)c(F)c2)ccn1` [Regorafenib (BAY 73-4506)], 0.21 °C.
Consider `c1cc(-c2cnn3cc(-c4ccc(OCCN5CCCCC5)cc4)cnc23)ccn1` [Dorsomorphin 2HCl], for which the “thermal shift delta Tm” value came to 7.6 °C.
The same measure, in the same setting: the result for `CCCCCCCCCC(=O)CC(O)S(=O)(=O)O` (centres undefined) [Sodium Houttuyfonate] reads -0.35 °C; that for `CC(C)[C@H](CO)Nc1nc(Nc2cccc(Cl)c2)c2ncn(C(C)C)c2n1` [Purvalanol A], -0.08 °C.
As to `COc1ccc(Cl)c(Nc2nc3ccccc3nc2NS(=O)(=O)c2cccc(NC(=O)C(C)(C)N)c2)c1` [Pilaralisib (XL147)], the “thermal shift delta Tm” value amounted to 2.65 °C.
Same read-out and setting: the result for `CC(C)Oc1ccc(-c2nn([C@@H](C)c3oc4ccc(F)cc4c(=O)c3-c3cccc(F)c3)c3ncnc(N)c23)cc1F` reads -0.2 °C; that for `O=C(/C=C/c1ccc2ccccc2n1)c1ccncc1`, -0.61 °C; that for `CC(C)(O)CC(=O)NCCn1ccc2ncnc(Nc3ccc(Oc4cccc(C(F)(F)F)c4)c(Cl)c3)c21`, 3.99 °C.
The same measure, in the same setting: the same measure for `CCOC(=O)c1cnc2ccc(-c3cncc(NS(=O)(=O)c4ccccc4)c3)cn12`: 0.33 °C; for `N#Cc1c(NC(=O)c2cccc3ccccc23)sc2c1CCCC2` [JNK Inhibitor IX]: -0.09 °C.
On to `CN(C)Cc1cccc(N=C(c2ccccc2)c2c(O)[nH]c3cc(C(=O)N(C)C)ccc23)c1`, for which the “thermal shift delta Tm” value stood at 1.05 °C.
Same read-out and setting: the same measure for `O=c1c(-c2ccc(O)cc2)coc2cc(O)cc(O)c12` [Genistein]: 0.12 °C; for `CCn1c2ccccc2c2cc(Nc3ccnc(NCCCN4CCOCC4)n3)ccc21`: -0.04 °C.
Turning to `N#CC(=C(/N)Sc1ccccc1N)/C(C#N)=C(\N)Sc1ccccc1N`, the “thermal shift delta Tm” value was 1.48 °C.
Regarding `CCN(CC)CCCC(C)Nc1nc(C)cc(Nc2ccc3nc(C)cc(N)c3c2)n1` (centres undefined), the “thermal shift delta Tm” value amounted to 0.28 °C.
As for `c1cn2cc(-c3ccc4cn[nH]c4c3)nc(Nc3ccc(N4CCOCC4)cc3)c2n1` [Entospletinib (GS-9973)], the “thermal shift delta Tm” value is 4.22 °C.
On the same count and under the same terms, the same measure for `C[C@H]1CNC(=O)c2cnn3ccc(nc23)N[C@H](C)c2cc(F)ccc2O1`: 0.15 °C.
As to `CC(C)c1cnn2c(NCc3ccccc3)cc(NCCCCCCN)nc12`, the “thermal shift delta Tm” value is -0.29 °C.
Turning to `C=CC(=O)Nc1cccc(Nc2nc(Nc3ccc(NC4CN(CCF)C4)cc3OC)ncc2C(F)(F)F)c1`, the “thermal shift delta Tm” value is 1.11 °C.
The same measure, in the same setting: the result for `CNC(=O)CN1CCC(Oc2cc3c(Nc4cccc(Cl)c4F)ncnc3cc2OC)CC1` [Sapitinib (AZD8931)] reads 0.43 °C.
Same read-out and setting: the same measure for `C=CC(=O)Nc1cccc(Nc2nc(Nc3ccc(N4CCN(C(C)=O)CC4)cc3OC)ncc2C(F)(F)F)c1` [Rociletinib (CO-1686, AVL-301)]: -0.84 °C; for `O=C(c1ccc(/C=C/c2n[nH]c3ccccc23)cc1)N1CCNCC1`: 5.76 °C; for `Cc1ccc(NC(=O)c2ccc(CN3CCN(C)CC3)cc2)cc1Nc1nc(-c2cccnc2)cs1` [Masitinib (AB1010)]: -0.05 °C.
Still for that read-out and setting: the result for `N#Cc1c(O)c2c(-c3ccc(-c4ccccc4O)cc3)csc2[nH]c1=O` reads 0.7 °C; that for `CN1CC[C@H](c2c(O)cc(O)c3c(=O)cc(-c4ccccc4Cl)oc23)[C@H](O)C1` [Flavopiridol (Alvocidib)], 1.37 °C; that for `Cc1cnc(Nc2ccc(OCCN3CCCC3)cc2)nc1Nc1cccc(S(=O)(=O)NC(C)(C)C)c1`, 5.09 °C.
Consider `C[C@@H](Oc1ccc2[nH]nc(/C=C/c3cnn(CCO)c3)c2c1)c1c(Cl)cncc1Cl`, for which the “thermal shift delta Tm” value was 9.68 °C.
On to `Nc1cccc(-c2cc3c(Oc4cccc(O)c4)ncnc3[nH]2)c1`, for which the “thermal shift delta Tm” value stood at 3.68 °C.
Consider `CN1CCC(COc2cnc(-c3cccc(Cn4nc(-c5cccc(C#N)c5)ccc4=O)c3)nc2)CC1`, for which the “thermal shift delta Tm” value is 0.63 °C.
Turning to `C[C@H](Nc1ncnc2nc[nH]c12)c1cc2cccc(Cl)c2c(=O)n1-c1ccccc1` [Duvelisib (IPI-145, INK1197)], the “thermal shift delta Tm” value is -0.51 °C.
Same read-out and setting: the result for `CCCCNc1ncc(C(=O)NCc2ccc(-n3ccnc3)cc2)c(NC2CCC(O)CC2)n1` (centres undefined) reads 2.74 °C.

The subject of a further assay is LOC_OS01G48390-cb002. The description is as above. Particulars: 12.5 µM; protein concentration 2 µM. The gist of the method: as §1
As to `Oc1c2ccccc2c2c3c(cccc13)N=N2`, the “thermal shift delta Tm” value worked out at 5.42 °C.
Still for that read-out and setting: the same measure for `CSc1cccc(Nc2ncc3cc(-c4c(Cl)cccc4Cl)c(=O)n(C)c3n2)c1`: 0.12 °C.
Same read-out and setting: the same measure for `COc1cc(Nc2ncc(F)c(Nc3ccc4c(n3)NC(=O)C(C)(C)O4)n2)cc(OC)c1OC` [R406 (free base)]: 0.31 °C; for `Cc1cn(-c2cc(NC(=O)c3ccc(C)c(Nc4nccc(-c5cnccn5)n4)c3)cc(C(F)(F)F)c2)cn1` [Radotinib]: 0.73 °C.
In the case of `CN1CCN(Cc2ccc(-c3cnc4[nH]cc(-c5ccc6[nH]ccc6c5)c4c3)cc2)CC1`, the “thermal shift delta Tm” value amounted to 3.1 °C.
Same read-out and setting: the result for `CONC(=O)c1ccccc1Nc1cc(Nc2cc(C)nn2C(C)C)ncc1Cl` reads 1.49 °C.
Same read-out and setting: the result for `CNC(=O)c1cc(Oc2ccc(NC(=O)Nc3ccc(Cl)c(C(F)(F)F)c3)c(F)c2)ccn1` [Regorafenib (BAY 73-4506)] reads 0.48 °C; that for `c1cc(-c2cnn3cc(-c4ccc(OCCN5CCCCC5)cc4)cnc23)ccn1` [Dorsomorphin 2HCl], 5.88 °C; that for `CCCCCCCCCC(=O)CC(O)S(=O)(=O)O` (centres undefined) [Sodium Houttuyfonate], 0.2 °C.
For `CC(C)[C@H](CO)Nc1nc(Nc2cccc(Cl)c2)c2ncn(C(C)C)c2n1` [Purvalanol A], the “thermal shift delta Tm” value turned out to be 2.56 °C.
Consider `COc1ccc(Cl)c(Nc2nc3ccccc3nc2NS(=O)(=O)c2cccc(NC(=O)C(C)(C)N)c2)c1` [Pilaralisib (XL147)], for which the “thermal shift delta Tm” value was 1.05 °C.
Same read-out and setting: the same measure for `CC(C)Oc1ccc(-c2nn([C@@H](C)c3oc4ccc(F)cc4c(=O)c3-c3cccc(F)c3)c3ncnc(N)c23)cc1F`: 1.45 °C; for `O=C(/C=C/c1ccc2ccccc2n1)c1ccncc1`: 0.91 °C.
On to `CC(C)(O)CC(=O)NCCn1ccc2ncnc(Nc3ccc(Oc4cccc(C(F)(F)F)c4)c(Cl)c3)c21`, for which the “thermal shift delta Tm” value stood at 2.26 °C.
Same read-out and setting: the same measure for `CCOC(=O)c1cnc2ccc(-c3cncc(NS(=O)(=O)c4ccccc4)c3)cn12`: 0.35 °C.
The same measure, in the same setting: the same measure for `N#Cc1c(NC(=O)c2cccc3ccccc23)sc2c1CCCC2` [JNK Inhibitor IX]: -0.06 °C; for `CN(C)Cc1cccc(N=C(c2ccccc2)c2c(O)[nH]c3cc(C(=O)N(C)C)ccc23)c1`: 1.46 °C; for `O=c1c(-c2ccc(O)cc2)coc2cc(O)cc(O)c12` [Genistein]: 0.77 °C.
Still for that read-out and setting: the result for `CCn1c2ccccc2c2cc(Nc3ccnc(NCCCN4CCOCC4)n3)ccc21` reads 0.62 °C.
`N#CC(=C(/N)Sc1ccccc1N)/C(C#N)=C(\N)Sc1ccccc1N`: the “thermal shift delta Tm” value was 0.24 °C.
In the case of `CCN(CC)CCCC(C)Nc1nc(C)cc(Nc2ccc3nc(C)cc(N)c3c2)n1` (centres undefined), the “thermal shift delta Tm” value came out at 1.07 °C.
On the same count and under the same terms, the result for `c1cn2cc(-c3ccc4cn[nH]c4c3)nc(Nc3ccc(N4CCOCC4)cc3)c2n1` [Entospletinib (GS-9973)] reads 0.98 °C; that for `C[C@H]1CNC(=O)c2cnn3ccc(nc23)N[C@H](C)c2cc(F)ccc2O1`, 1.46 °C; that for `CC(C)c1cnn2c(NCc3ccccc3)cc(NCCCCCCN)nc12`, 0.09 °C.
With `C=CC(=O)Nc1cccc(Nc2nc(Nc3ccc(NC4CN(CCF)C4)cc3OC)ncc2C(F)(F)F)c1`, the “thermal shift delta Tm” value was 2.29 °C.
As for `CNC(=O)CN1CCC(Oc2cc3c(Nc4cccc(Cl)c4F)ncnc3cc2OC)CC1` [Sapitinib (AZD8931)], the “thermal shift delta Tm” value turned out to be 0.44 °C.
The same measure, in the same setting: the result for `C=CC(=O)Nc1cccc(Nc2nc(Nc3ccc(N4CCN(C(C)=O)CC4)cc3OC)ncc2C(F)(F)F)c1` [Rociletinib (CO-1686, AVL-301)] reads 1.8 °C; that for `O=C(c1ccc(/C=C/c2n[nH]c3ccccc23)cc1)N1CCNCC1`, 5.36 °C.
Still for that read-out and setting: the same measure for `Cc1ccc(NC(=O)c2ccc(CN3CCN(C)CC3)cc2)cc1Nc1nc(-c2cccnc2)cs1` [Masitinib (AB1010)]: 0.15 °C; for `N#Cc1c(O)c2c(-c3ccc(-c4ccccc4O)cc3)csc2[nH]c1=O`: 0.95 °C; for `CN1CC[C@H](c2c(O)cc(O)c3c(=O)cc(-c4ccccc4Cl)oc23)[C@H](O)C1` [Flavopiridol (Alvocidib)]: 0.03 °C.
The same measure, in the same setting: the result for `Cc1cnc(Nc2ccc(OCCN3CCCC3)cc2)nc1Nc1cccc(S(=O)(=O)NC(C)(C)C)c1` reads 0.66 °C; that for `C[C@@H](Oc1ccc2[nH]nc(/C=C/c3cnn(CCO)c3)c2c1)c1c(Cl)cncc1Cl`, 4.56 °C; that for `Nc1cccc(-c2cc3c(Oc4cccc(O)c4)ncnc3[nH]2)c1`, 2.32 °C.
On to `CN1CCC(COc2cnc(-c3cccc(Cn4nc(-c5cccc(C#N)c5)ccc4=O)c3)nc2)CC1`, for which the “thermal shift delta Tm” value is 0.2 °C.
Still for that read-out and setting: the same measure for `C[C@H](Nc1ncnc2nc[nH]c12)c1cc2cccc(Cl)c2c(=O)n1-c1ccccc1` [Duvelisib (IPI-145, INK1197)]: 1.02 °C; for `CCCCNc1ncc(C(=O)NCc2ccc(-n3ccnc3)cc2)c(NC2CCC(O)CC2)n1` (centres undefined): 2.96 °C.

The values above are taken from the supplement of paper PMC9694430.
